PTHR1 ag: agonists of human PTHR1 parathyroid hormone receptor; HEK293 GP2 PTHR1 cells, GloSensor cAMP luminescence, 1 h; Potency, µM (doses to about 115 µM), most hits filed as activators; hit rate 0.075% among 410,000; further: nearly all actives have a fitted effect of over 55% in size
Target sequence (Q03431 whole entry, looked up): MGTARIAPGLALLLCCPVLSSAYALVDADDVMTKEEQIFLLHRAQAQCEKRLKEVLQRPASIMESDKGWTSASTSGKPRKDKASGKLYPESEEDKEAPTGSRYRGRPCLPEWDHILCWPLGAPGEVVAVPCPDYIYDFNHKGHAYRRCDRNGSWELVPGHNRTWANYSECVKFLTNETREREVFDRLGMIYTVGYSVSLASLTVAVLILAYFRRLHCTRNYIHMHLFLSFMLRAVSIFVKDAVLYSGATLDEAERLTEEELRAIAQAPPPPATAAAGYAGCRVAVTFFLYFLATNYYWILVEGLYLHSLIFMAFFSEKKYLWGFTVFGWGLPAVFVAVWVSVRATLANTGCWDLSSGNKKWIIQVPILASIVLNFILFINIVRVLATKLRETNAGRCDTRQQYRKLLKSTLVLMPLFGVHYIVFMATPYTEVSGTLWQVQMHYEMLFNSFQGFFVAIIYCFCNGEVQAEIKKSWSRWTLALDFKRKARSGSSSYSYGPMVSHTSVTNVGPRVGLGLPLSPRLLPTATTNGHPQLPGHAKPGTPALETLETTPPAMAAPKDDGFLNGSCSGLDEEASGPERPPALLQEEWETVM
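HEK-293-derived GP2 cells expressing PTHR1 and a GloSensor cAMP reporter, 3,000/well, plated overnight, given luciferin plus IBMX (each 0.5 mM as added) for 1 h at 37 °C, then compound for 1 h at 37 °C. Luminescence was read after 15 min at room temperature.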
DRD3 agonist: D3 dopamine receptor (human) agonism; P35462; D3R DiscoveRx beta-arrestin cells, luminescence, 90 min; max activation, %; hit rate 0.58% among 410,000; AID 652048; in the data active means max activation above about 30%
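Agonist-mode cell screen: cells plated at 1500/well and incubated overnight at 37 °C, then exposed to library compounds for 90 min at 37 °C. Detection reagent was added for 30–60 min at room temperature, and luminescence was read.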
RGS4 inh: human RGS4 inhibition. P49798. Transcreener GDP fluorescence polarization, RGS4-accelerated GTP hydrolysis. Potency, µM (highest dose often 114 µM), actives largely listed as inhibitors. hit rate 0.039% among 390,000. AID 504845; further: nearly all actives have a fitted effect of over 75% in size
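MLSMR compounds (23 nl, pin-transferred) preincubated 10 min at room temperature with a 500nM (2x) first reagent, then RGS4 at 900nM (2x) plus Transcreener GDP mix added; fluorescence polarization (620/688 nm) read before and after 90 min at 30 °C.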
B2AR arrestin: agonists driving beta-arrestin recruitment to human beta2-adrenergic receptor. P07550. beta-arrestin recruitment to beta2AR, cell-based reporter. Potency, µM (titrated, usually from 46.1 µM), actives largely listed as activators. hit rate 0.02% among 330,000. AID 492947; further: nearly all actives have a fitted effect of over 65% in size
BRCA1 expr up: BRCA1 expression activation; AID 624202; Potency, µM (series often up to 46.1 µM), usual class: activators; hit rate 1.1% among 380,000; MCF7-BRCA1-FFLuc reporter, luminescence, 48 h; response scale: scaled: vehicle 0%, 10 µM genistein 100%; further: nearly all actives have a fitted effect of over 80% in size
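Using MCF7 cells harboring a BRCA1 firefly luciferase reporter, plated 2 h before compound pinning, the screen measured luminescence after 48 h incubation. Responses were normalized to DMSO and 10 microM genistein, then fitted for concentration-effect.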
D3 antag: blocks the human D3 dopamine receptor. P35462. D3R cells, DiscoveRx beta-arrestin luminescence, antagonist mode; stronger effect = lower value. max response, negative = inhibition, %. hit rate 2.5% among 360,000. AID 652054; in the data active means max response below about -50%; inconclusive means no clear call, values can overlap the other calls
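Cells expressing the human receptor were seeded at 1500 cells/well, incubated overnight at 37 degrees C in 5% CO2, then exposed to library compounds with dopamine controls for 90 minutes at 37 degrees C before luminescent detection.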
Numbers stand for hits; [ ] = remark or other dose. Compounds with a hit are over-represented: about 3.7% of the library has one in this group of screens. Unless noted, the call rests on the fitted dose curve; in most records, active means well fitted curve in the direction sought with a large enough effect; inconclusive means small, poorly fitted or top-dose-only effect, or another doubt; inactive means no such curve, though single readings can be large; an effect the other way counts as inactive or inconclusive.

`CCCn1nnc(NC(=O)c2ccccc2Cl)n1` gave PTHR1 ag inactive, DRD3 agonist inactive, RGS4 inh inactive, B2AR arrestin inactive, BRCA1 expr up 11.2µM and D3 antag inactive.
For COC(=O)c1cc(NC(=O)[C@H](CCS(C)(=O)=O)N2Cc3ccccc3C2=O)cc(C(=O)OC)c1 the results were PTHR1 ag inactive, DRD3 agonist inactive, RGS4 inh inactive and BRCA1 expr up inactive.
`Cc1cc(C(=O)CSc2nc3ccc(Cl)cc3[nH]2)c(C)n1C` gave PTHR1 ag inactive, DRD3 agonist 33, RGS4 inh inactive, B2AR arrestin inactive, BRCA1 expr up inactive and D3 antag inactive.
`O=C(OC[C@H]1O[C@@H](OC(=O)c2cc(O)c(O)c(OC(=O)c3cc(O)c(O)c(O)c3)c2)[C@H](OC(=O)c2cc(O)c(O)c(OC(=O)c3cc(O)c(O)c(O)c3)c2)[C@@H](OC(=O)c2cc(O)c(O)c(OC(=O)c3cc(O)c(O)c(O)c3)c2)[C@@H]1OC(=O)c1cc(O)c(O)c(OC(=O)c2cc(O)c(O)c(O)c2)c1)c1cc(O)c(O)c(OC(=O)c2cc(O)c(O)c(O)c2)c1` gave DRD3 agonist inactive, B2AR arrestin inactive and BRCA1 expr up inactive.
For CC(CN1CCCCC1)OC(=O)/C=C/c1ccccc1 (stereo not drawn) the results were PTHR1 ag inactive, DRD3 agonist inactive, RGS4 inh inactive, B2AR arrestin inactive, BRCA1 expr up inactive and D3 antag -61.
For CCCCCc1cc(=O)oc2c(C(CCN3CCCC3)c3ccc4c(c3)OCO4)c(OC)cc(OC)c12 (stereo not drawn) the results were RGS4 inh inactive.
Cc1c(N=NC2=C(O)CCCC2=O)c(=O)n(-c2ccccc2)n1C was read as PTHR1 ag inactive, DRD3 agonist inactive, RGS4 inh inactive, B2AR arrestin inactive, BRCA1 expr up inactive and D3 antag -82.5.
COc1ccc(NC(=O)C23CC4CC(C2)CC(c2ccccc2)(C4)C3)c(OC)c1 was read as PTHR1 ag inactive, DRD3 agonist 32, RGS4 inh inactive, B2AR arrestin inactive, BRCA1 expr up inactive and D3 antag inactive.
`O=C(O)CN(CC(=O)O)CC1=CC2C(=CC1=O)Oc1cc(O)c(CN(CC(=O)O)CC(=O)O)cc1C21OC(=O)c2ccccc21` (stereo not drawn) gave DRD3 agonist inactive.
O=C(Nc1ccc(Br)cc1)N1CCCCCC1 was read as PTHR1 ag inactive, DRD3 agonist inactive, RGS4 inh inactive, B2AR arrestin inactive, BRCA1 expr up inactive and D3 antag inactive.
For COc1ccc(Nc2nnc(SCC(=O)N(CC(C)C)C3CCS(=O)(=O)C3)s2)cc1 (stereo not drawn) the results were PTHR1 ag inactive, DRD3 agonist inactive, BRCA1 expr up 7.1µM and D3 antag inconclusive.
Screening COc1cc2oc(=O)cc(-c3ccc(-c4ccc(O)cc4)cc3)c2c(OC)c1OC returned PTHR1 ag inactive, DRD3 agonist inactive, RGS4 inh inactive, B2AR arrestin inactive, BRCA1 expr up inactive and D3 antag inactive.
`O=c1oc(Nc2cccc(Cl)c2)nc2ccccc12` gave PTHR1 ag inactive, DRD3 agonist inactive, RGS4 inh inactive, B2AR arrestin inactive, BRCA1 expr up 7.1µM and D3 antag inactive.
Cc1nc(C)c(-c2ccc(SCc3ccccc3C)nn2)s1 was read as PTHR1 ag inactive, DRD3 agonist inactive, RGS4 inh inactive, B2AR arrestin inactive, BRCA1 expr up inconclusive and D3 antag inactive.
Screening c1ccc(SCCN2CCN(c3ccccc3)CC2)cc1 returned PTHR1 ag inactive, DRD3 agonist inactive, RGS4 inh inactive, B2AR arrestin inactive, BRCA1 expr up inactive and D3 antag -103.
CC(CN1CCN(C)CC1)OC(=O)c1ccccc1Cl (stereo not drawn) was read as PTHR1 ag inactive, DRD3 agonist inactive, RGS4 inh inconclusive, B2AR arrestin inactive, BRCA1 expr up inactive and D3 antag -52.
CN(C(=O)c1ccc(OC2CCN(CCc3ccccc3)CC2)cc1)C1CCOC1 (stereo not drawn) was read as PTHR1 ag inactive, DRD3 agonist inactive, RGS4 inh inactive, B2AR arrestin inactive, BRCA1 expr up inactive and D3 antag inactive.
For O=C(NCc1ccc2c(c1)OCO2)c1nc(S(=O)(=O)Cc2ccccc2F)ncc1Cl the results were PTHR1 ag inactive, DRD3 agonist inactive, RGS4 inh inactive, B2AR arrestin inactive, BRCA1 expr up inactive and D3 antag -92.
C=CC1=C(C)C2=CC3=NC(=C(CC(=O)[O-])C4=NC(=C(C)C4=C([O-])[O-])C=c4[n-]c(c(C)c4CC)=CC1=N2)C(CCC(=O)[O-])C3C.[Cu+2].[Na+].[Na+].[Na+] (stereo not drawn) was read as DRD3 agonist inactive.
For Cn1c(CN2CCCCC2)nc2cc(NS(=O)(=O)c3ccc(F)cc3)ccc21 the results were PTHR1 ag inactive, DRD3 agonist inactive, RGS4 inh inactive, B2AR arrestin inactive, BRCA1 expr up inactive and D3 antag -73.
`COc1ccc(-n2nc(C#N)c(Cl)cc2=O)cc1` gave PTHR1 ag inactive, DRD3 agonist inactive, RGS4 inh inactive, B2AR arrestin inactive, BRCA1 expr up inactive and D3 antag -104.
Screening OC(COCc1cccs1)CN1CCCCCC1 (stereo not drawn) returned PTHR1 ag inactive, DRD3 agonist inactive, RGS4 inh inactive, B2AR arrestin inactive, BRCA1 expr up inactive and D3 antag inactive.
`COc1ccccc1NC(=O)Nc1ccc2c(c1)CCC2` gave PTHR1 ag inactive, DRD3 agonist inactive, RGS4 inh inactive, B2AR arrestin inactive, BRCA1 expr up 2.82µM and D3 antag inactive.
For COc1cccc(-n2nnnc2S(C)(=O)=O)c1 the results were PTHR1 ag inactive, DRD3 agonist inactive, RGS4 inh inactive, B2AR arrestin inactive, BRCA1 expr up inactive and D3 antag -77.2.
S=c1[nH]nc(Cc2sc(-c3ccccc3)nc2-c2ccccc2)o1 was read as PTHR1 ag inactive, DRD3 agonist inactive, RGS4 inh inactive, B2AR arrestin inactive, BRCA1 expr up inactive and D3 antag -67.
CC1CCCCN1CCCNc1ccc(C(CC(N)=O)NC(=O)Cc2ccc(Br)cc2)cc1[N+](=O)[O-] (stereo not drawn) was read as PTHR1 ag inactive, DRD3 agonist inactive, RGS4 inh inactive, B2AR arrestin inactive, BRCA1 expr up inactive and D3 antag -52.
Screening CC(NC(=O)CN1CCN(c2cccc(Cl)c2)CC1)c1ccccc1 (stereo not drawn) returned PTHR1 ag inactive, DRD3 agonist inactive, RGS4 inh inactive, B2AR arrestin inactive, BRCA1 expr up inactive and D3 antag inconclusive.
Screening CC1=C(C(=O)N(C(C)C)C(C)C)CC(CC(=O)NCCCCc2ccccc2)C(=O)N1Cc1ccc(F)cc1 (stereo not drawn) returned PTHR1 ag inactive, DRD3 agonist inactive, BRCA1 expr up inactive and D3 antag inactive.
For CCOC(=O)C1(CCOc2ccccc2)CCN(Cc2cccc3c2OCO3)CC1 the results were PTHR1 ag inactive, DRD3 agonist inactive, RGS4 inh inactive, B2AR arrestin inactive, BRCA1 expr up inactive and D3 antag -60.

Bioassay records deposited in PubChem by National Center for Advancing Translational Sciences (NCATS).
